Measurements published in PubChem BioAssay AID1846 (The Scripps Research Institute Molecular Screening Center, 2009).
Among all 2,300 compounds or so, about 1,500 (65%) were called active. The set was probably picked from earlier hits. Not all results are given here. Unmarked numbers belong to inactive results. No stated cut-off is given here; in the data, active means inhibition above about 18%; inactive means the rest.

Each molecule was assayed against Heat shock protein HSP 90-alpha (Homo sapiens) (UniProt P07900) (assay: HSP90 inhibitors, confirmation, cell lysate, luminescence (AID 1846;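 further: 0% = vehicle wells and 100% = reference inhibitor wells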)). Details: rabbit reticulocyte lysate, luciferase refolding luminescence, 3 h; at 5.9 µM; stronger effect = higher value.
For `COc1cccc(-c2nc3ccc(N4CCN(C)CC4)cc3[nH]2)c1`, the inhibition was 69.3% (active).
With `O=c1c2ccccc2nc(/C=C/c2ccco2)n1-c1ccccc1O` the inhibition was 9.67%.
